Source: ChEMBL document CHEMBL3988442, “University of Dundee, Small-Polar-MMV Screening Library” (2021)
For some of these results: Results with a measured potency or affinity are listed apart.

Experiments:
Design in all cases: scale not given: direction of the effect not stated beside the values
[1] = target: Protein translocase subunit SecA (Escherichia coli (strain K12)) (UniProt P10408); experiment: Assay to Identify E. coli SecA ATPase Inhibitors; assay type: functional; settings: 30 µM
[2] = target: T1, Ubiquitin-activating enzyme e1, putative (Leishmania donovani (strain BPK282A1)) (UniProt E9BSI1); experiment: Leishmania donovani Ubiquitin Activating Enzyme (LdE1); assay type: functional; settings: 30 µM
T1 sequence (whole entry): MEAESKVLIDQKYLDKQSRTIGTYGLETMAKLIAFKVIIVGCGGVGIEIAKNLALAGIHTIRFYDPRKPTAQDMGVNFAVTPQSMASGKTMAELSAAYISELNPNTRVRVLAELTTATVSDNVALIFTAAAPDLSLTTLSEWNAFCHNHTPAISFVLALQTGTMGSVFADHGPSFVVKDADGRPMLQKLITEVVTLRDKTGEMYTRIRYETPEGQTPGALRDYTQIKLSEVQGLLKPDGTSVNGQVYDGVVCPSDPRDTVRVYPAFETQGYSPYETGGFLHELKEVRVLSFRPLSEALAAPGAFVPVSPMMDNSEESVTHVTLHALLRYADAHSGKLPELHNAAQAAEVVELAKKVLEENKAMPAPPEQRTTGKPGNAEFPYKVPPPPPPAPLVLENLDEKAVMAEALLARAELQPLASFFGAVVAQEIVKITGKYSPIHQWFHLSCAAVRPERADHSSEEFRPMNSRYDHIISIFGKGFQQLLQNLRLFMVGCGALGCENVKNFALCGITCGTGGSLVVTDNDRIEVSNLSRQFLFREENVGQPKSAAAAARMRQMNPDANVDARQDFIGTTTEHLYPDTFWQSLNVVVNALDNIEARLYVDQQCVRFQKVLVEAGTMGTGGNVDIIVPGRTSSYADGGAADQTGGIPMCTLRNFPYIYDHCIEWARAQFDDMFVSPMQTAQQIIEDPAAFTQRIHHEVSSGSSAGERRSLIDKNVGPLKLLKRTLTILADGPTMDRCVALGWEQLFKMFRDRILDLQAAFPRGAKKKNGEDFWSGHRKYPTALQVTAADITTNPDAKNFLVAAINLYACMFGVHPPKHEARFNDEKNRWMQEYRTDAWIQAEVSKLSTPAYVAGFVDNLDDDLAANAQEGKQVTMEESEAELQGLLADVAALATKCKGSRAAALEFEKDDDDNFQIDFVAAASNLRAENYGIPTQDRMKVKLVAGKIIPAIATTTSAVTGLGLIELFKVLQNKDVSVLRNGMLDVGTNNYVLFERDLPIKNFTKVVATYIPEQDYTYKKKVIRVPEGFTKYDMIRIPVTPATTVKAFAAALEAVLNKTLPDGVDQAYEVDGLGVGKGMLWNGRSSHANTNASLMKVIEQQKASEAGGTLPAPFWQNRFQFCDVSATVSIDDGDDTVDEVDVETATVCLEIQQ

[3] = target: AMP-activated protein kinase, AMPK (Homo sapiens) (UniProt P54646+O43741+P54619+Q9UGJ0+Q9Y478+Q13131+Q9UGI9); experiment: AMP-dependent Kinase enzyme assay. An in vitro enzyme assay that detects ADP turnover that is directly proportional to AMPK activity. This uses naive AMPK that is activated during the assay with MK-8722; assay type: functional; settings: 30 µM
[4] = target: Sialic acid-binding Ig-like lectin 9 (Homo sapiens) (UniProt Q9Y336); experiment: Hs-Siglec9 ALPHAscreen SOP 20170721; settings: 10 µM
Trypanosoma cruzi = experiment: Trypanosoma cruzi phosphomannomutase and mannose-1-phosphate guanylyltransferase assay; assay type: functional; settings: 10 µM
[5] = target: T2, Arginase-2, mitochondrial (Homo sapiens) (UniProt P78540); experiment: in vitro enzyme assay to detect the production of urea directly proportional to the activity of Arginase II; assay type: functional; settings: 33.3 µM; also: in the data most compounds retested in dose-response had high values
T2 sequence (whole entry): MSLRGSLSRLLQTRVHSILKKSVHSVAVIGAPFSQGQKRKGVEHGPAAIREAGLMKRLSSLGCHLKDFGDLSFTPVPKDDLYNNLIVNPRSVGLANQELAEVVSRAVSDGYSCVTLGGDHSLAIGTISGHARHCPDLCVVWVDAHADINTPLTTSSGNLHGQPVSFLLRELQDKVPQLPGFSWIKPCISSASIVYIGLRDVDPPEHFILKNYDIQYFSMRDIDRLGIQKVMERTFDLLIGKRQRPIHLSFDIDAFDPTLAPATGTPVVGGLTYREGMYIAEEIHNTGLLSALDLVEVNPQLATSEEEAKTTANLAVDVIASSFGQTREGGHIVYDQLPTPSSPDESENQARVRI

[6] = target: T3, Proteasome subunit beta (Trypanosoma cruzi) (UniProt O96673); experiment: Trypanosoma cruzi proteasome chymotrypsin-like activity (TcProtChymo) assay.; also: in the data most compounds retested in dose-response had high values; assay type: functional; settings: 9.37 µM
T3 sequence (whole entry): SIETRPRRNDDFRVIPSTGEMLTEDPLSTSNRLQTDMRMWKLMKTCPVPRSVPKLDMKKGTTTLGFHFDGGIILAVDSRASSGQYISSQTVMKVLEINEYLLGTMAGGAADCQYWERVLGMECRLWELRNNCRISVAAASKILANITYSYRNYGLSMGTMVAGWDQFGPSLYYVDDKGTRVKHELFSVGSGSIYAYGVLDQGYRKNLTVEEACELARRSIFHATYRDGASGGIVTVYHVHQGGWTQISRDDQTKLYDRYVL

Homo sapiens = species on record: Homo sapiens; experiment: To identify inhibition of the IFN signalling (Jak-Stat) pathway via expression of an eGFP reporter gene under the control of an IFN-stimulated response element (ISRE) containing MxA promoter.; assay type: functional; settings: 30 µM
[7] = target: T4, Tyrosyl-tRNA synthetase, putative (Trypanosoma cruzi (strain CL Brener)) (UniProt Q4DSP6); experiment: Trypanosoma cruzi tyrosyl tRNA synthetase (TcYRS) _High Tyrosine SOP; assay type: functional; settings: 30 µM; also: in the data most compounds retested in dose-response had high values
T4 sequence (whole entry): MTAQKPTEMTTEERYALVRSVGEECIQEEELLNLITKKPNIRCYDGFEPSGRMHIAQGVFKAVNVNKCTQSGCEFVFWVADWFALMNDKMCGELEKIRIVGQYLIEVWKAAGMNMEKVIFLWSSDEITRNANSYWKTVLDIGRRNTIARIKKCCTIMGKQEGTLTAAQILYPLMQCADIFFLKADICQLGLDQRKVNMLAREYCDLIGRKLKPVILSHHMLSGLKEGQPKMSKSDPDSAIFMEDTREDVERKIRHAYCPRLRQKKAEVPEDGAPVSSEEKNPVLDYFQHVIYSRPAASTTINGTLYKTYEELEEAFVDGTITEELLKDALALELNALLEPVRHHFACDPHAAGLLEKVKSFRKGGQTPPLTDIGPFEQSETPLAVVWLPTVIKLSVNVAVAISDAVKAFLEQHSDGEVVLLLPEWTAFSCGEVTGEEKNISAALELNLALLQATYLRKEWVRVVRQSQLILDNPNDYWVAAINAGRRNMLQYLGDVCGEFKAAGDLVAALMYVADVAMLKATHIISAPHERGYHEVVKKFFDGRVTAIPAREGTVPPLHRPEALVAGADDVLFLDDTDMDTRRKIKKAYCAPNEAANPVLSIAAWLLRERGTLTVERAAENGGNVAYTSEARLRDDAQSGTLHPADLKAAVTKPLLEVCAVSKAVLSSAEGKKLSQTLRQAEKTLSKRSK

[8] = target: T4, Tyrosyl-tRNA synthetase, putative (Trypanosoma cruzi (strain CL Brener)); experiment: Trypanosoma cruzi tyrosyl tRNA synthetase (TcYRS) SOP; assay type: functional; settings: 30 µM
[9] = target: Chromo domain-containing protein 1 (Saccharomyces cerevisiae (strain ATCC 204508 / S288c) (Baker's yeast)) (UniProt P32657); experiment: ScCHD-1 Enzyme Inhibition Assay; assay type: functional; settings: 30 µM; also: in the data most compounds retested in dose-response had high values
Chromo domain-containing protein 1 (Saccharomyces cerevisiae (strain ATCC 204508 / S288c) (Baker's yeast)), sequence (P32657 whole entry, the tested form may be a part): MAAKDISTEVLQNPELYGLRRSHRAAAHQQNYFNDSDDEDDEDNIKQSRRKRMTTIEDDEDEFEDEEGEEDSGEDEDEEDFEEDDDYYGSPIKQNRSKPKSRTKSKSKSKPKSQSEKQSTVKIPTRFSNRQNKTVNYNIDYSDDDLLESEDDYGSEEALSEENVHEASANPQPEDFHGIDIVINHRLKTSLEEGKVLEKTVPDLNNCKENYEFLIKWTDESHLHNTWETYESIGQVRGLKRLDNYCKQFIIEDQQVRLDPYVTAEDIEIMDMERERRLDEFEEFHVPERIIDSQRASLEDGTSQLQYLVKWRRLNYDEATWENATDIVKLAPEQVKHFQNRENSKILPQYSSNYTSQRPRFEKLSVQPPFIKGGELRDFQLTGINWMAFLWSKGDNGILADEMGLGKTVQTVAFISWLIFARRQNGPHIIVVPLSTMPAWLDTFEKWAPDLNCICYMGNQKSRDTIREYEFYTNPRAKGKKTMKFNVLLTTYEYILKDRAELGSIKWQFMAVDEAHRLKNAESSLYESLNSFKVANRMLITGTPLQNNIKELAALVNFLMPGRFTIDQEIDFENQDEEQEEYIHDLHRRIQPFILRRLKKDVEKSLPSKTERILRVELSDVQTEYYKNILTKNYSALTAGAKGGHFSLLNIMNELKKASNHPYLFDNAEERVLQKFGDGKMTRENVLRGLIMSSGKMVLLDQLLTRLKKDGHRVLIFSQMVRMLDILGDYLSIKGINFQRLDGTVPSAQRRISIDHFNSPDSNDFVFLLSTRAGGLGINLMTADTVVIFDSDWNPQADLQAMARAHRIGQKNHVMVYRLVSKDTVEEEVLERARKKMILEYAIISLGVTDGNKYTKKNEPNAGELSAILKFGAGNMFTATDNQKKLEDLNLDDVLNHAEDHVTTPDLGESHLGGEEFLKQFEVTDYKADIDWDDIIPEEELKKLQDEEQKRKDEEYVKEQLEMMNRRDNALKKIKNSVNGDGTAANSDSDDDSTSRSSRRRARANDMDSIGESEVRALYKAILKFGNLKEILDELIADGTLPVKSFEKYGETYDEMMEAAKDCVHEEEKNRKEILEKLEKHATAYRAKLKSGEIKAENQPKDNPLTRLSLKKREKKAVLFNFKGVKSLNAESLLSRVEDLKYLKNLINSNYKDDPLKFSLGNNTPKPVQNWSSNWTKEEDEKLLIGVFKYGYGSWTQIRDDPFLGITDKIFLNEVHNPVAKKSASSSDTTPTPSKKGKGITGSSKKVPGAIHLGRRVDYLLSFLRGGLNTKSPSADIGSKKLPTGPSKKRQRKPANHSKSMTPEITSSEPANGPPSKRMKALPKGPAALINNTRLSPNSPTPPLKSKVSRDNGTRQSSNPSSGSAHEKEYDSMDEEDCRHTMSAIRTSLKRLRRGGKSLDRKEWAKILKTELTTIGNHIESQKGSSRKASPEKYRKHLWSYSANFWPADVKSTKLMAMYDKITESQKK

Sialic acid-binding Ig-like lectin 9 (Homo sapiens), sequence (Q9Y336 whole entry): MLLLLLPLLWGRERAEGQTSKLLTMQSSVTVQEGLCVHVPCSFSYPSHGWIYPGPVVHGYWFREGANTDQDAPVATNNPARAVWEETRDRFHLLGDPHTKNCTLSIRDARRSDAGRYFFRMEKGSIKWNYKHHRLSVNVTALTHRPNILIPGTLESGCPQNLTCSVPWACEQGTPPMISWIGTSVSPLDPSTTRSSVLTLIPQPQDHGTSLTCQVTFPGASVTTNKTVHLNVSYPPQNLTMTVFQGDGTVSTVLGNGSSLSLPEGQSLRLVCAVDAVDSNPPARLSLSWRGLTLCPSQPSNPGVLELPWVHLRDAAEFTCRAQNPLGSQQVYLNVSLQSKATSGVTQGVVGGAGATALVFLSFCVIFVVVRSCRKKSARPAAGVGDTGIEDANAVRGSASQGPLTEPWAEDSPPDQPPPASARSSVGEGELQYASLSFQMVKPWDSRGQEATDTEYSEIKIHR
Protein translocase subunit SecA (Escherichia coli (strain K12)), sequence (P10408 whole entry): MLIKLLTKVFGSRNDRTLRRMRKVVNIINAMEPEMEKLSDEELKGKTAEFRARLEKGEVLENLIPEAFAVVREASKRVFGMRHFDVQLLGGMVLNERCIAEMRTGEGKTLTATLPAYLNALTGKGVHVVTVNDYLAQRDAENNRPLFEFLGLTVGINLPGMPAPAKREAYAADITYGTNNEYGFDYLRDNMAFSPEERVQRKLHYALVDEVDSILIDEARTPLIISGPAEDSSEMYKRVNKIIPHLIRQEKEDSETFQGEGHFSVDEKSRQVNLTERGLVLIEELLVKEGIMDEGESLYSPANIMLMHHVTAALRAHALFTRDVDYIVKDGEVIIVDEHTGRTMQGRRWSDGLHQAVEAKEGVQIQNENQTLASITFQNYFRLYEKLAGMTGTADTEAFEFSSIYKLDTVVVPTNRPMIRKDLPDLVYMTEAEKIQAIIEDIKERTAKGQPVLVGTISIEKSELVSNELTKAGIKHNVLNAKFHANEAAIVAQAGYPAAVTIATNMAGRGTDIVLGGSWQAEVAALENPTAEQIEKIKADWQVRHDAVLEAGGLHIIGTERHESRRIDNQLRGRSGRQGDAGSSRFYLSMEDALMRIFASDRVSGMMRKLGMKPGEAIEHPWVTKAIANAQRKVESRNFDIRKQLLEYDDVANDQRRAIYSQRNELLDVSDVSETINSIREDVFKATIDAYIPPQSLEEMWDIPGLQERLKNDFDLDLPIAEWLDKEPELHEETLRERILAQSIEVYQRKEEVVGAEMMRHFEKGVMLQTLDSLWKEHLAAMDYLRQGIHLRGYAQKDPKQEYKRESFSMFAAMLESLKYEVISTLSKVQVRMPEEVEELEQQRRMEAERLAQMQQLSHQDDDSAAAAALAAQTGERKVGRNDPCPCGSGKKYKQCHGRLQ

| Compound | Percent Effect [1] | Percent Effect [2] | Percent Effect [3] | Percent Effect [4] | Percent Effect (Trypanosoma cruzi) | Percent Effect [5] | Percent Effect [6] | Percent Effect (Homo sapiens) | Percent Effect [7] | Percent Effect [8] | Percent Effect [9] |
| --- | --- | --- | --- | --- | --- | --- | --- | --- | --- | --- | --- |
| Cn1cnc(S(=O)(=O)NCCCN2CCOCC2)c1Cl | -3.33% | 2.7% | -5.32% | -2.1% | -10.5% | 26.1% | 7.21% | 16.1% | 4.43% | 3.7% | -8.3% |
| O=C1[C@H]2CN(CC3CC3)C[C@H]2CN1Cc1cccc(F)c1 | 1.22% | -56.8% | 4.89% | 3.99% | -0.0978% | -0.955% | 12.7% | -14.7% | 2.16% | 2.56% | 9.93% |
| Cc1ccc(CNC(=O)Nc2cc(C(F)(F)F)c[nH]c2=O)cn1 | -3.22% | 6.94% | 7.59% | -6.47% | 0.0972% | 4.42% | 11.6% | -18.5% | 6.32% | 12.8% | -5.05% |
| CCN(CC)C(=O)c1ccn(COc2cc(C)cc(C)c2)n1 | -0.199% | 22.7% | -7.15% | 1.4% | -0.982% | -5.81% | 14.1% | 41.2% | 4.23% | 12.8% | -12.1% |
| COc1cccc(CNc2nc(O)cc(C3CC(=O)N(C)C3)n2)c1 (stereo not given) | 1.85% | 12.2% | 4.37% | 1.72% | -4.35% | 2.09% | 16.7% | 14.9% | 5.38% | -1.3% | -11.6% |
| O=C(NC[C@]12COC[C@H]1CN(C1CCOCC1)C2)c1ccco1 | -5.25% | 10.7% | 4.78% | -6.09% | -2.17% | 8.16% | 12.8% | 5.24% | 9.57% | 8.97% | 0.371% |
| Cc1nc(CC(=O)N2CCCN(c3ccc(C#N)cc3)CC2)cs1 | -2.43% | 0% | 5.74% | -0.961% | -5.55% | -4.73% | 14.5% | 2.28% | 2.13% | 5.2% | -1.52% |
| Cc1ccsc1CNC(=O)NC1CCCc2c1cnn2CCO (stereo not given) | -6.41% | 2.67% | 2.26% | 2.19% | -1.27% | -3.12% | 13.4% | -12.2% | 6.01% | 18.5% | -4.15% |
| Cc1cc(CN2CCc3nn(C(C)C)c(=O)cc3C2)no1 | -6.46% | 0% | -5.64% | 2.16% | -0.781% | 0.833% | 14.1% | -0.957% | 7.92% | 8.54% | -7.52% |
| CC(C)c1nn(C)c(N(C)C)c1CNCCC(=O)NC1CCCC1 | -6.71% | 21.1% | -15.3% | 3.05% | 10.4% | 1.08% | 13.4% | -19.1% | 7.39% | 23.5% | -6.05% |
| COc1ccccc1C1(C(=O)NCCN2CCOCC2)CCOCC1 | -0.484% | 10.8% | -1.78% | -1.23% | -0.0943% | -2.81% | 12.4% | -15.9% | 3.45% | 13.6% | -7.26% |
| Cc1nccn1CCC1CCCCN1Cc1ccncc1 (stereo not given) | -5.73% | 8% | -13% | -0.0054% | -2.63% | 0.521% | 13.8% | 25.9% | 2.73% | 13.6% | -6.06% |
| NC(=O)c1ccc2c(c1)nc1n2CCN(Cc2ccco2)C1 | -3.62% | 21.1% | 5.96% | 1.24% | 3.02% | -2.37% | 9.49% | 1.88% | 5.32% | 5.2% | 34.5% |
| Cc1cnn(CC2CN(Cc3nnc(-c4occc4C)o3)CCO2)c1 (stereo not given) | -3.52% | 10.8% | 142% | -3.99% | 3.06% | -0.924% | -0.898% | 16% | 7.92% | 23.2% | -5.94% |
| CCOC(=O)[C@]12CCCN(Cc3ccco3)C[C@H]1CN(CCN(C)C)C2 | -2.71% | 7.79% | 3.96% | 8.64% | -0.888% | -0.645% | 14.4% | 2.34% | 1.06% | 8.97% | -6.8% |
| CC(=O)c1cccc(NC(=O)Cn2cc(I)cn2)c1 | -6.3% | -2.63% | 12% | 2.47% | -2.43% | 11.8% | 9.3% | -2.61% | -2.13% | 2.6% | 63% |
| COc1ccc(C[C@H]2CN(c3nnc(C)s3)CC[C@@H]2OC)cc1 | -4.17% | 5.33% | -2.8% | -1.52% | 2.7% | -49.6% | 5.81% | 3.46% | -34.4% | 7.5% | 86.4% |
| O=C(NCCOc1ccc(F)c(F)c1)NCc1cccc(CO)c1 | -2.53% | 2.7% | 1.53% | 4.96% | 1.16% | -2.38% | 15.2% | 19.7% | -0.529% | 7.32% | -4.04% |
| O=C(NCCCN1CCOCC1)Nc1cnc2cc(Cl)ccc2c1O | 0.589% | 17.6% | 9.55% | -8.53% | -3.16% | -5.34% | 12.8% | 31.9% | 0% | 1.3% | -6.01% |
| CCOCC(=O)N1C[C@@H]2COC[C@H](c3nc(C)no3)[C@@H]2C1 | -1.23% | -5.41% | 5.84% | -1.1% | 0.586% | 2.5% | 9.21% | 1.97% | -15.8% | -1.22% | -2.33% |
